The results in this text go back to PubChem BioAssay AID720648 (The Scripps Research Institute Molecular Screening Center, 2013).

About 3,100 (0.84%) of roughly 370,000 compounds were called active. The sample as a whole holds a higher share of actives than the screen did. Values without a mark were called inactive.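 The calls were made as follows: active = inhibition above the mean of compounds lying between control limits plus 3 SD, set per campaign (cut at about 8.5% in these data); inactive = the rest.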

The target in the assay is Disintegrin and metalloproteinase domain-containing protein 17 (Homo sapiens) (UniProt P78536). The experiment in a line: inhibition of ADAM17 peptide cleavage – biochemical, QFRET, primary screen (AID 720648).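 Also: 0% = DMSO-only wells as the low control.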 The note with it: recombinant ADAM17, EDANS/DABCYL FRET peptide cleavage; at 6.95 µM; active compounds read high.
Chain of Disintegrin and metalloproteinase domain-containing protein 17 (Homo sapiens) (P78536 215-824 limits assumed): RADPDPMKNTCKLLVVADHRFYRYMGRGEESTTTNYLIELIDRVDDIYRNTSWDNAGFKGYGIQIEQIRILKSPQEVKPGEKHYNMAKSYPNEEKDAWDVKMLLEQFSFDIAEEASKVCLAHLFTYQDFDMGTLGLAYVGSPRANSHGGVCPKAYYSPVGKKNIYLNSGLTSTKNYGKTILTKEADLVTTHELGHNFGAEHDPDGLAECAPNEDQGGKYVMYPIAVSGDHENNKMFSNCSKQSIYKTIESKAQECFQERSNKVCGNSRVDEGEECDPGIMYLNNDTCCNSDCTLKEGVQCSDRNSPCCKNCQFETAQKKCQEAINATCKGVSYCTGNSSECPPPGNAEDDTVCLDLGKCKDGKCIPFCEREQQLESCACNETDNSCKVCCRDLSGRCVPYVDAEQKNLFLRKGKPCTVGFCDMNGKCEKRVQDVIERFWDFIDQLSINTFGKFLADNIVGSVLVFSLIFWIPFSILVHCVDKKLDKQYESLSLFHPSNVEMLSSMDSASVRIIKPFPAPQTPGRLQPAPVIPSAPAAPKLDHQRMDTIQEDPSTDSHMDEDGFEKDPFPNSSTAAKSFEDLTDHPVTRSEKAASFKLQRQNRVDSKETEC
For `CCC(C)[C@@H](C(=O)OC)N(CCc1cn(Cc2ccccc2)nn1)S(=O)(=O)c1ccccc1Br` (stereo partly drawn), the inhibition is 6.37%.

On to `CC(=O)Nc1ccc(S(=O)(=O)N2CCN(CCCOc3cc(C)ccc3C)CC2)cc1`, for which the inhibition is 9.18% (active).

With `Cc1cc(NS(=O)(=O)c2ccc(NC(=O)CSc3nnc(SCc4ccc(F)cc4)s3)cc2)nc(C)n1`, the inhibition was 2.06%.

Consider `COC(C(=O)NCc1ccccc1C)c1ccccc1` (stereo not drawn), for which the inhibition was -5.21%.

`O=C(CN1CCCc2ccccc21)NCc1ccc(F)cc1`: the inhibition is 1.67%.

Turning to `Cc1ccccc1NC(=O)Cn1nnc(-c2ccccc2F)n1`, the inhibition was 1.5%.

Take `O=C(OCC(=O)N1CCN(C(=O)c2ccco2)CC1)c1cccc(O)c1`: the inhibition is -3.62%.

For the compound `CCCCNC(=O)C[C@H]1C(=O)N(Cc2ccc(OC)cc2)C2=CCCC[C@@]21C(=O)OCC`, the inhibition is -4.97%.

Turning to `COC(=O)[C@]12C[C@H](CC(=O)NCc3ccccc3)C(=O)N(Cc3ccccc3)C1=C[C@H](COCc1ccccc1)O[C@@H]2C`, the inhibition was 1.65%.

On to `CCOC(=O)[C@]12CCCC3=C1N(CCC3)C(=O)[C@@H](CC(=O)NCc1cccs1)C2`, for which the inhibition was 0.06%.

As for `Clc1ccc(-n2c(COc3ccccc3)nnc2SCc2nc3ccccc3[nH]2)cc1`, the inhibition was 1.5%.

Consider `CNC(=O)c1[nH]cnc1C(=O)N[C@@H](CC(C)C)C(=O)OCc1ccccc1`, for which the inhibition is 1.89%.

On to `COc1ccc2c(C(C)c3ccc(N)cc3)cn(C)c2c1` (stereo not drawn), for which the inhibition is 1.72%.

Consider `N#Cc1nc(Cc2cccc3ccccc23)oc1NCc1ccc2c(c1)OCO2`, for which the inhibition is 9.51% (active).

Turning to `CC(=O)c1cc(-c2ccc3ccccc3c2)c(=O)n2c1CCC2`, the inhibition was -8.84%.

In the case of `CN[C@H]1C[C@H]2c3cc(N4CCOCC4)ccc3CCN2C[C@H]1[C@H](C)O`, the inhibition was -6.65%.

For `CC(C)Oc1cc(F)ccc1-c1cc(C(=O)Nc2ccc(F)cc2)[nH]n1`, the inhibition was 2.41%.

In the case of `N/C(Cc1ccc([N+](=O)[O-])cc1)=N\OC(=O)COc1ccc2ccccc2c1`, the inhibition is 10.8% (active).

`CCOc1ccc(-n2c(SCC(=O)Nc3cc(C)c(NC(=O)c4ccccc4)cc3OC)nnc2-c2cccs2)cc1`: the inhibition was 10.6% (active).

`CC(NCc1ccco1)C(=O)N1CCCCC1` (stereo not drawn): the inhibition is 0.39%.

For the compound `CCOc1cc(C(=S)N2CCOCC2)ccc1OS(=O)(=O)c1ccc(Br)cc1`, the inhibition is -3.87%.

For `CCCCCCCCNS(=O)(=O)/C=C/c1cc(C)ccc1CNC(=O)OC(C)(C)C`, the inhibition is -2.49%.

Regarding `FC(F)(F)Oc1ccccc1C(c1nnnn1C1CCCCC1)N1CCN(C/C=C/c2ccccc2)CC1` (stereo not drawn), the inhibition was 9.77% (active).

The term inhibition denotes the change of the read-out against control, counted positive when it falls.
